Experimental data reported in PubChem BioAssay.

Biological target: Voltage-gated potassium channel subunit beta-2 (Rattus norvegicus) (UniProt P62483)
Assay: KvBeta positive modulators, primary screen, biochemical, NADPH fluorescence (AID 623);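 also: fluorescence intensity change per second fitted from 20 to 320 s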
Conditions: Recombinant KvBeta, NADPH fluorescence decrease slope, 10 min; at 10 µM; hits give low values;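 active = NADPH fluorescence slope more negative than the mean of all samples by about 3 SD, 99.7% confidence; inactive = the rest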

Voltage-gated potassium channel subunit beta-2 (Rattus norvegicus), sequence (P62483 whole entry, looked up): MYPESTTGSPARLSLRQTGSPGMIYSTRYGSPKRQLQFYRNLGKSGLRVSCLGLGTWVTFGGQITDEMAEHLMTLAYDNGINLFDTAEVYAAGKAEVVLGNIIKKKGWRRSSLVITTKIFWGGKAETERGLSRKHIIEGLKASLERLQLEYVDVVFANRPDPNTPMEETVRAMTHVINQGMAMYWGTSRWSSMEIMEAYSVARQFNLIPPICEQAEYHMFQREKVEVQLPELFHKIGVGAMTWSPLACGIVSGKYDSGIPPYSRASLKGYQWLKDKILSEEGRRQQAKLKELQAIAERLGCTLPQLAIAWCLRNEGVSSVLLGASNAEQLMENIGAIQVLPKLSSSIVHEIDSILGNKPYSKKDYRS

NADPH fluorescence slope, inactive:
O=C(NCC1CCCO1)c1cccc(N2C(=O)C3C4C=CC(C4)C3C2=O)c1 (stereo not given) -4e-05
CC(=O)Nc1cccc(NC(=O)C2CCCN2C(=O)Nc2ccc(C)cc2)c1 (stereo not given) -4.3e-06
COc1cccc(CN=CC2=C(O)CC(C)(C)CC2=O)c1OC 9.7e-05
COC(=O)Cn1c(CN2CCOCC2)nc2c1c(=O)n(C)c(=O)n2C -5.7e-05
O=C(O)c1[nH]c2ccc(Cl)cc2c1CC(=O)N1CCN(C(=O)c2ccco2)CC1 -3.1e-05
CC1CCN(c2oc(-c3cccc4ccccc34)nc2C#N)CC1 -6.6e-07
Cc1ccc(S(=O)(=O)N2CCN(C(=O)CSC3CCCC3)CC2)c(C)c1 4.3e-06
CCOC(=O)c1sc2nc(SCC#N)n(CCCN3CCCC3=O)c(=O)c2c1C -6.7e-05
COc1cc(C(Nc2ccc3c(c2)OCO3)C(=O)NC2CCCCC2)cc(OC)c1OC (stereo not given) -3e-05
Cc1cc2c(cc(C(=O)OCC(=O)NCc3cccs3)n2C(C)C)o1 -5.1e-05
O=C(CSc1nc2ccccc2nc1SCC(=O)N1CCOCC1)N1CCOCC1 -4.2e-05
Cc1onc(-c2ccccc2Cl)c1C(=O)Nc1cnn(Cc2ccccc2)c1 6.7e-06
CC(NC(=O)c1ccco1)c1ccc2c(c1)OCCO2 (stereo not given) -2.6e-05
Cc1nc2ccccc2n1CCC(=O)Nc1cccc(F)c1 9.1e-07
O=C(NC1CCCCCC1)C1CCCN(S(=O)(=O)c2cccs2)C1 (stereo not given) -6.4e-05
